Assay outcomes as filed in PubChem.
IDE cell inh – cellular human IDE inhibition; actives 0.41% (n = 320,000); HEK cells, FAbetaB cleavage, fluorescence polarization; P14735; inhibition, % at 5.59 µM;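 active = percent inhibition above the average of all tested compounds plus 3 SD, set per screening campaign, cut at about 16% in these data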;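 also: IDE supplied by intact live HEK cells; FP after avidin binding of uncleaved biotin substrate so inhibition keeps polarization high; 0% = DMSO wells and 100% = 60 µM reference IDE inhibitor Ii1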
Target sequence (P14735 whole entry, looked up): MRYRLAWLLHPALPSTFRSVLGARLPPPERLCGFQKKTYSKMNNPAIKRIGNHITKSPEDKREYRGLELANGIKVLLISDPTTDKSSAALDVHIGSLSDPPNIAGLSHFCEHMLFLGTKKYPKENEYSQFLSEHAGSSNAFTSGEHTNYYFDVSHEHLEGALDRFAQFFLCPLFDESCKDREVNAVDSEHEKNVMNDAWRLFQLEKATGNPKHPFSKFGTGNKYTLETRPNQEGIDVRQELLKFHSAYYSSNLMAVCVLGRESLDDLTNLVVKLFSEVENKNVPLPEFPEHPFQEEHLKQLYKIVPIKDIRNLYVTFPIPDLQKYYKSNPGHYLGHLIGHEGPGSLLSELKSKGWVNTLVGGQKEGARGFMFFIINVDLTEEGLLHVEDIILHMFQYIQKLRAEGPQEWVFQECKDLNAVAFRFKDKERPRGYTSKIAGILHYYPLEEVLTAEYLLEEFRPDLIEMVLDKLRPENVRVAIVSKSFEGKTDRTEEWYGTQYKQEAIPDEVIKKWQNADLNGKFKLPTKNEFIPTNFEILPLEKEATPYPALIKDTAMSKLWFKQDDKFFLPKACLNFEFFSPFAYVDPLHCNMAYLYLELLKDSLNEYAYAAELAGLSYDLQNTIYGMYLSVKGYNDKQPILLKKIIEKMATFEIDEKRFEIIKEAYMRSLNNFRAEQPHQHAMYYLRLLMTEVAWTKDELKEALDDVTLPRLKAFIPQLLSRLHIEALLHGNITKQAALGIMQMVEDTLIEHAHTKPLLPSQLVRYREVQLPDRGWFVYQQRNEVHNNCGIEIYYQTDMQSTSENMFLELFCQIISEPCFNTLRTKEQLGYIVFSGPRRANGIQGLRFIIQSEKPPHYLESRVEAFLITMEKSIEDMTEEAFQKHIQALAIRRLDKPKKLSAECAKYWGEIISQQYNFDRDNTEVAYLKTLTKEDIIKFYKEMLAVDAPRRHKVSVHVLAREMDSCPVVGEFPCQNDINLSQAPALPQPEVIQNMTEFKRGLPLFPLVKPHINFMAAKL
HDAC3 inhib – blocks human histone deacetylase 3; inhibition, % at 8.3 µM; O15379; recombinant HDAC3, fluorogenic peptide/trypsin coupled, fluorescence; actives 0.15% (n = 320,000); in the data active = inhibition above about 26%, passing the limit was not always enough
LANA-H2B inh – blocks KSHV LANA binding to histone H2A/H2B. Q9QR71. cell-free LANA-H2A/H2B peptide, fluorescence polarization. inhibition, % (test concentration not listed). actives 0.6% (n = 320,000). AID 2629; in the data active = inhibition mostly above about 10%, no sharp cut-off; inactive = mostly below about 6.7%
SUMO Mot1 rescue – blocks SUMOylation pathway, rescuing yeast Mot1-301 growth | S. cerevisiae Mot1-301 growth rescue, ATP luminescence, 38.5C; percent above DMSO median, 100 means doubled | growth rescue, % at 18.8 µM | actives 1% (n = 320,000);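 active = every valid replicate shows activation above 250% relative to neutral control wells; inactive = the rest, any valid replicate at or below 250%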;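 also: OY570 slx delta 5 strain wells were the positive control but not used for scaling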
IDE act – boosts human insulin-degrading enzyme activity in HEK cells | P14735 | FAbeta-B cleavage, fluorescence polarization; 0% vehicle, 100% cell-free pure enzyme wells | activation, % at 5.96 µM | actives 0.073% (n = 340,000) | AID 493087;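 active = activation above the mean of all tested compounds plus 3 SD, set per screening campaign, cut at about 17% in these data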
An asterisk follows results filed as active; . = not tested or not shown. Hits are enriched below; roughly 2.1% of the tested compounds scored in any of these assays.

SMILES | IDE cell inh | HDAC3 inhib | LANA-H2B inh | SUMO Mot1 rescue | IDE act
O=C(c1cccc(NS(=O)(=O)c2ccccc2)c1)N1CCN(c2ccccc2)CC1 | 0 | 5 | 0 | -14 | 3
COc1cc2c(cc1OC)C(C)N(C(=O)Nc1ccccc1)CC2 (stereo not given) | 2 | -4 | -5 | 6 | -1
COc1ccc(CNC(=O)CN(Cc2ccco2)C(=O)CNS(=O)(=O)c2ccccc2)cc1 | 0 | 7 | 0 | 559 | -1
COc1ccc(CC(=O)Nc2c3c(nn2C(C)(C)C)CS(=O)(=O)C3)cc1OC | -1 | -2 | -15 | 1 | 2
Cn1c(CC(=O)NNC(=O)c2cncc(Br)c2)nc2ccccc21 | -1 | -12 | -1 | -13 | 3
O=C(O)c1ccccc1P(=O)(c1ccccc1)c1ccccc1 | -2 | -2 | -2 | 233 | 2
CCCOc1c(Br)cc(C(N)=O)cc1OCC | 0 | 2 | -1 | 316* | 2
O=C(NCc1ccccc1Br)c1cccc2c1C(=O)c1ccc(N3CCC(Cc4ccccc4)CC3)cc1S2(=O)=O | 6 | 0 | 6 | 2 | 4
O=C(O)c1nn(CCOc2ccccc2F)c(=O)c2ccccc12 | 0 | 1 | 1 | 1 | 3
O=C(O)C(C/C(=N/O)c1ccc(Br)cc1)P(=O)(c1ccccc1)c1ccccc1 (stereo not given) | 1 | -3 | 15* | -16 | 6
COc1cc(C(=O)O/N=C2\C=CC(=O)C(C)=C2)cc(OC)c1OC | -1 | 62* | 1 | 22 | -6
O=C(c1ccc(O)cc1)c1ccc(C(=O)c2ccc(O)cc2)cc1 | 3 | -4 | 13* | 38 | 4
CCOC(=O)c1c(C)[nH]c(C(=O)Cn2nnc(-c3ccccc3)n2)c1C | 6 | 2 | 0 | 15 | 0
CC(C)Cn1c(CCCNC(=O)c2ccc(F)cc2)nc2ccccc21 | 5 | 4 | 11* | -9 | -3
Cc1ccc(C(C)C)c(OCCCN2CCc3ccccc3C2)c1 | 2 | 5 | -2 | -9 | 4
Cc1ccc(C(=O)NCCCNC(=O)COc2ccccc2Cl)cn1 | -3 | 12 | 3 | -15 | 3
O=C(c1csc(Nc2cccc3ccccc23)n1)N1CCCC1 | 4 | 0 | 3 | 607* | 6
CCOc1ccc(NS(=O)(=O)c2ccc3[nH]c(=O)[nH]c3c2)cc1 | 5 | -4 | -1 | -3 | 4
OCc1cccc[n+]1Cc1ccccc1 | 1 | 0 | -2 | 163 | 2
COCCn1c(SCC(=O)N2CCCc3ccccc32)nc2c(c1=O)SC(C)C2 (stereo not given) | -1 | 8 | -1 | -8 | 0
O=C(COC(=O)C12CC3CC(CC(O)(C3)C1)C2)Nc1cccc(Br)c1 | . | . | . | . | -3
CN(C(=O)c1cccc(NC(=O)Cc2ccc(NC(=O)C3CCCN(C(=O)C4CCC4)C3)cc2)c1)C1CC1 (stereo not given) | . | . | . | . | 2
COc1cccc2cc(C(C)N(CCCN3CCOCC3)C(=S)Nc3cc(C)cc(C)c3)oc12 (stereo not given) | 5 | -4 | 5 | 1 | -5
C=CCOn1c(=O)c(-c2ccc(F)cc2)[n+]([O-])c2ccccc21 | . | . | . | . | 4
Cc1cc(CNC(=O)C2CCC(=O)N(Cc3cccc(C(F)(F)F)c3)C2)no1 (stereo not given) | -2 | 3 | 4 | -19 | 0
SMILES | IDE cell inh | HDAC3 inhib | LANA-H2B inh | SUMO Mot1 rescue | IDE act
CCOc1cc(C(=S)N2CCOCC2)ccc1OC(=O)c1ccccc1 | 6 | -8 | 2 | 1 | 1
Cc1ccc(/C=N/NC(=O)c2nnn(-c3nonc3N)c2CN(C)c2ccccc2)s1 | -3 | 1 | -1 | 1 | 1
Cn1ncc(C#N)c1NC(=O)C1CC(c2ccc(Cl)c(Cl)c2)=NO1 (stereo not given) | 1 | -1 | -2 | -13 | -2
CCn1c(O)c(/C=C2\C=NN=C2c2ccccc2)sc1=S | -2 | -1 | 15* | -10 | -4
CC(C)CCOc1ccc(Cl)cc1CN1CCOCC1 | 6 | -1 | -5 | 313* | 2
O=C(O)c1nn(CCOc2ccc(Br)cc2)c(=O)c2ccccc12 | 2 | 5 | 13* | -31 | -3
CC1O[C@@H](OC2C(O)C(O)C(CO)O[C@H]2OC2C[C@]3(C)C(CC(O)C4[C@@H]([C@]5(C)CC[C@@H](C(C)(C)O)O5)CC[C@]43C)[C@@]3(C)CCC(O)C(C)(C)C23)C(O)C(O)C1O (stereo not given in full) | 5 | -6 | 8 | -3 | 21*
Clc1ccc(OCCN2CCOCC2)cc1Cl | 9 | 3 | 17* | 14 | 6
CCCCCC(=O)NCC(C)NC(=O)CCCCC (stereo not given) | -2 | 5 | -1 | 486* | 0
NC(=O)c1ncc(C(F)(F)F)cc1Oc1cccc(F)c1 | 2 | 5 | -4 | 17 | 5
Cc1ccc(C)c(NC(=O)C(NCC(C)(C)N2CCOCC2)c2ccccc2)c1 (stereo not given) | -6 | 0 | -5 | 767* | -5
COc1cc(/C=C2/SC(=S)N(Cc3ccccc3)C2=O)ccc1OCC(=O)O | 13 | 4 | -4 | -7 | -2
COc1cccc(COC(=O)C2CCN(S(=O)(=O)c3ccc(C)cc3C)CC2)c1OC | 9 | 12 | 27* | -6 | 5
COc1ccc(CC(=O)Nc2cccc(-c3nnc(-c4ccco4)o3)c2)cc1 | 2 | -7 | -3 | 151 | 1
Clc1ccc2nc(SCc3nnc(-c4ccccc4)o3)[nH]c2c1 | 5 | -2 | -8 | 650* | -5
Cc1cc(C)c(S(N)(=O)=O)c(C)c1N(C)S(=O)(=O)c1ccc(Cl)cc1 | -4 | -5 | 12* | 5 | 2
C1=C(c2cc3ccccc3cn2)CCCC1 | 0 | -3 | 5 | 226 | 4
CCN(CC)c1ccc(S(=O)(=O)N2CCOCC2)cc1NC(=O)Cn1nc(C)c([N+](=O)[O-])c1C | -5 | 4 | 2 | -6 | 6
C[C@]12c3[nH]c4ccccc4c3CCN1C(=O)C(CC(=O)NCc1ccco1)C[C@@H]2C(=O)N1CCOCC1 (stereo not given in full) | 2 | -1 | 94* | 21 | 0
O=C(O)c1ccc(O)cc1O | -2 | -4 | 28* | -3 | 3
O=[N+]([O-])c1cccc(-c2cn3nc(-c4ccccc4)c(-c4ccccc4)nc3n2)c1 | 8 | -2 | 3 | 7 | 1
COc1cccc2cc(C(C)N(CCCN3CCOCC3)C(=S)Nc3cccc(C)c3)oc12 (stereo not given) | 1 | 0 | 13* | 205 | 8
CC(=Nc1ccc(C)cc1C)c1sc2ccccc2c1O | 6 | 5 | -4 | -13 | -10
Cc1cc(OCC(=O)NCCc2ccc(S(N)(=O)=O)cc2)c2c(C)cc(=O)oc2c1 | 3 | -40 | 3 | -1 | 8
O=C(N/N=C\c1c[nH]c2ccccc12)c1ccc(O)cc1 | . | 4 | 74* | 7 | 2
CC1=CC2=NC(=O)/C(=C\c3cn(C)c4ccccc34)C(=N)N2O1 | 6 | 3 | 1 | 0 | -2
CCN(C(=O)Cn1c(=O)oc2ccccc21)c1cccc(C(F)(F)F)c1 | 9 | -1 | -2 | . | 4
c1ccc(-c2csc(N3CCOCC3)n2)cc1 | 5 | 0 | 4 | 17 | -1
CC(C)[C@H](NC(=O)c1c(F)cccc1F)C(=O)OCC(=O)NC(=O)NC1CCCC1 | 3 | -6 | 14* | 1 | 3
